YjeE inh: displaces an ADP probe from E. coli YjeE (TsaE); P0AF67; purified YjeE enzyme, qHTS inhibition assay; Potency, µM; hit rate 0.05% among 71,000
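Purified YjeE (10 uM) with BODIPY Texas Red-labeled ADP probe (2 uM); compounds pin-transferred, 15 min at room temperature. Binding inhibition read as decreased fluorescence polarization; ADP titration as control.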
DNA Pol III inh: DNA polymerase III holoenzyme inhibition; hit rate 0.25% among 71,000; reconstituted DNA polymerase III holoenzyme replication, biochemical; Potency, µM (titrated, usually from 57.1 µM), inactives show top-dose activity change, negative = inhibition; also: potency is read from the fitted curve at half-maximal effect; % is scaled to controls: 0 for no effect and ±100 for the full control effect
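Reconstituted *E. coli* holoenzyme (0.35 nM Pol III, 1 nM beta, 154 nM SSB, 2 nM primase) was preincubated with compound for 15 min at RT. Synthesis on 1.4 nM ssM13Gori ran 35 min, then was stopped with PicoGreen/EDTA and read as dsDNA fluorescence.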
ALOX15 inhib: blocks human 15-lipoxygenase activity; Potency, µM (highest dose often 57.1 µM), without a hit: at the top dose activity change, negative = inhibition, most hits filed as inhibitors; P16050; purified 15hLO-1, xylenol orange hydroperoxide absorbance; hit rate 1.4% among 74,000; also: potency is read from the fitted curve at half-maximal effect; % is scaled to controls: 0 for no effect and ±100 for the full control effect; nearly all actives have a fitted effect of over 55% in size
Target sequence (P16050 whole entry, looked up): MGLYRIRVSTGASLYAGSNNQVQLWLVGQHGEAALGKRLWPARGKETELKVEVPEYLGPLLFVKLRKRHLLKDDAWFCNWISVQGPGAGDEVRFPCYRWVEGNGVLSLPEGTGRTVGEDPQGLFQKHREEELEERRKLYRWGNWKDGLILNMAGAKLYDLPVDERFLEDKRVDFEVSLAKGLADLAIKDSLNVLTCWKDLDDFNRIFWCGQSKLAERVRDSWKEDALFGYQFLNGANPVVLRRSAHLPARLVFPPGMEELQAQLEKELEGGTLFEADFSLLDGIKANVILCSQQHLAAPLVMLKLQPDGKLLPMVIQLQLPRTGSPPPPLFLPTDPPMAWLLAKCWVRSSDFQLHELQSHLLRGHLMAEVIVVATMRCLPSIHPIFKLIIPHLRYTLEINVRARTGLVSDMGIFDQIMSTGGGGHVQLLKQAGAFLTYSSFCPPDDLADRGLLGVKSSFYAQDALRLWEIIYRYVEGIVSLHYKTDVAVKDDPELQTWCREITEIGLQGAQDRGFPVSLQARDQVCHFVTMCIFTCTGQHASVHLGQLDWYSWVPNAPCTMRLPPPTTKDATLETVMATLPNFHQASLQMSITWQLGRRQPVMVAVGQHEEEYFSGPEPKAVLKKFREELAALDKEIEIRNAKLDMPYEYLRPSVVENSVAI
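40 nM 15hLO-1 + cpd, 15 min RT; start w/ 50 uM AA (final), 6 min RT; stop/detect w/ 200 uM XO + 300 uM Fe(II) in 50 mM H2SO4, 30 min; A573/A405. Buffer 25 mM Hepes pH 7.5, 0.01% Triton X-100. No-enzyme wells as negative control.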
Tau fil binding: binders of human tau filaments. Potency, µM (series often up to 57.1 µM), for the others: at the top dose activity change, negative = inhibition. P10636. AID 596. hit rate 2% among 71,000. recombinant tau filaments, thioflavin S fluorescence, 15 h; filaments grown with octadecylsulfate alongside compound;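 also: potency is read from the fitted curve at half-maximal effect; % is scaled to controls: 0 for no effect and ±100 for the full control effect; actives lower thioflavin S fluorescence by blocking filaments or displacing dye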
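Recombinant tau protein (human, 1 uM final) plus 30 uM ODS in HEPES pH 7.4 with NaCl, DTT and thioflavine S. Compound present from the start; fluorescence at 510 nm after 15 h, 37 C.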
BRCT inh green: BRCA1 BRCT-phosphoprotein interaction inhibition | Potency, µM (titrated, usually from 76.9 µM), for the others: at the top dose activity change, negative = inhibition, actives largely listed as inhibitors | BRCA1 BRCT-phosphopeptide binding, green fluorescence polarization | AID 875 | hit rate 0.05% among 75,000;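 also: potency is read from the fitted curve at half-maximal effect; plate controls were peptide without protein for full effect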
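Compounds were incubated for 12 min at room temperature with a complex of 100 nM fluorescein-tagged pBACH1 decapeptide and 250 nM His-tagged BRCT protein. Buffer was phosphate pH 7.3 with EDTA, DTT and Tween 20. Disruption of binding lowers the polarization signal.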
BRCT inh red: BRCT-phosphoprotein interaction inhibition (red fluorophore). AID 892. Potency, µM (titrated, usually from 76.9 µM), for inactives: at the top dose activity change, negative = inhibition, hits mostly inhibitors. BRCT-phosphopeptide binding, red fluorescence polarization. hit rate 0.03% among 75,000. P38398; also: % is scaled to controls: 0 for no effect and ±100 for the full control effect
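Rhodamine-labelled pBACH1 10-mer (100 nM) bound to BRCT domain (100 nM) at pH 7.3; compounds incubated 12 min room temperature, polarization read. Free peptide defines full inhibition; unlabelled decapeptide titrated as control.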
tau ThS displ: displaces Thioflavin S from human tau filaments; hit rate 40% among 60; Potency, µM; shares compounds with Tau fil binding; recombinant tau filaments, Thioflavin S fluorescence displacement; calls by dose curve
aSyn ThS bind: alpha-synuclein fibril binding by ThS displacement | shares compounds with Tau fil binding | recombinant alpha-synuclein fibrils, ThS fluorescence displacement | Potency, µM | hit rate 40% among 60; calls by dose curve
Abeta ThS bind: amyloid beta fibril binding by ThS displacement | shares compounds with Tau fil binding | Abeta1-42 fibrillization, thioflavin S fluorescence, overnight 37 C | Potency, µM | hit rate 50% among 60 | AID 956; calls by dose curve
Active calls of the source: *; i = inactive; ? = inconclusive; nt = no result shown; [ ] = dose if it differs, or a comment. Shown are actives, neighbours in structure and some others; about 3.1% of the full set was active somewhere. Unless noted, calls follow the shape of the dose curve; as a rule, active = well fitted curve in the direction sought with a large enough effect; inconclusive = small, poorly fitted or top-dose-only effect, or another doubt; inactive = no such curve, though single readings can be large; an effect the other way counts as inactive or inconclusive.

SMILES	YjeE inh	DNA Pol III inh	ALOX15 inhib	Tau fil binding	BRCT inh green	BRCT inh red	tau ThS displ	aSyn ThS bind	Abeta ThS bind
CN(C)c1ccc(/C=C2/C(=O)Nc3ccccc32)cc1	i	-7.5%	-9.2%	1µM*	13.8%	-4.6%	0.99µM*	1.38µM*	0.67µM*
C[C@H]1C2=C3C(CC[C@H]4C(OCc5ccc(F)cc5C(F)(F)F)OC[C@](C)([C@@H]34)N(C(=O)OC(C)(C)C)C2)C2COC(=O)OCC21 (stereo partly drawn)	i	2.1%	nt	31.2%	0.0%	1.5%	nt	nt	nt
CCOc1cc2[nH]c(=O)n(CCCCC(=O)NC3CCCCC3)c(=O)c2cc1OCC	i	3.6%	7.5%	-39.1%	-0.8%	-0.2%	i	i	i
COc1cccc2c1C(=N)c1c(O)c3c(c(O)c1C2=O)C[C@](O)(C(C)=O)C[C@@H]3O[C@H]1C[C@H](N)[C@@H](O)[C@H](C)O1	i	3.16µM*	12.0%[11.4 µM]	1.26µM*	-0.5%[15.4 µM]	-1.7%[15.4 µM]	1.82µM*	1.95µM*	0.68µM*
O=S(=O)(O)c1ccc(N=Nc2ccc3c(S(=O)(=O)O)cccc3c2O)c2ccccc12	i	-8.1%[11.4 µM]	-11.8%[11.4 µM]	-8.1%[11.4 µM]	-2.8%[15.4 µM]	1.0%[15.4 µM]	nt	nt	nt
COc1c2c(nc3ccccc13)O[C@@H]([C@@](C)(O)CO)C2	i	-3.6%	-3.3%	-4.8%	-2.9%	0.7%	nt	nt	nt
N#CC(C(=O)NCCc1ccccc1)c1nc2ccccc2nc1N1CCCCC1 (stereo not drawn)	i	-4.3%	-8.5%	-5.4%	0.9%	-0.3%	?	?	?
CN(C)c1ccc(C(=C2C=CC(=[N+](C)C)C=C2)c2c(O)c(S(=O)(=O)O)cc3cc(S(=O)(=O)O)ccc23)cc1	i	-3.2%[11.4 µM]	10.4%[11.4 µM]	5.9%[11.4 µM]	-5.1%[15.4 µM]	-0.3%[15.4 µM]	?	i	i
Cc1cc(-c2ccc(N=Nc3ccc4c(S(=O)(=O)O)cc(S(=O)(=O)O)c(N)c4c3O)c(C)c2)ccc1N=Nc1ccc2c(S(=O)(=O)O)cc(S(=O)(=O)O)c(N)c2c1O	79.4µM*	7.94µM*	?	3.16µM*	31.6µM*	?	0.19µM*	0.774µM*	0.92µM*
CC1=C/C(=C(/c2ccc(O)c(C)c2)c2ccccc2C(=O)O)C=CC1=O	i	-12.9%[11.4 µM]	-14.0%[11.4 µM]	3.4%[11.4 µM]	2.2%[15.4 µM]	-2.9%[15.4 µM]	nt	nt	nt
Cc1cc(NC(=O)c2cc3nc(C4CC4)cc(C(F)(F)F)n3n2)no1	i	-5.0%	-5.4%	-7.2%	-1.4%	-2.2%	?	i	?
O=C(O)[C@@H](O)[C@@H](O)[C@H](O)[C@H](O)CO	i	-2.6%[11.4 µM]	1.9%[11.4 µM]	-1.0%[11.4 µM]	0.8%[15.4 µM]	-0.1%[15.4 µM]	nt	nt	nt
CCOC(=O)N1CCc2c(sc3c2C(=O)NC(c2ccc(-c4ccc(Cl)cc4)o2)N3)C1 (stereo not drawn)	i	5.8%	-2.4%	0.631µM*	1.2%	-4.6%	i	i	i
COCCCNC(=O)c1cc2c(=O)n3cccc(C)c3nc2n(C(C)C)c1=N	i	-4.9%	1.4%	28.1%	-1.0%	0.2%	nt	nt	nt
O=[N+]([O-])c1cc(N(CCO)CCO)ccc1NCCO	i	-2.0%	-20.8%	-13.0%	1.3%	1.6%	nt	nt	nt
CCCCOc1ccc(C(=O)Nc2ccc(N3CCN(C)CC3)cc2)cc1	i	1.4%	7.3%	1µM*	-0.8%	-1.6%	?	i	i
Cc1ccc(C=NCc2ccncc2)c(O)c1	i	-5.9%	?	-2.9%	-0.2%	0.2%	nt	nt	nt
c1ccc2c(CC3=NCCN3)cccc2c1	i	-8.0%[25.6 µM]	-16.4%	5.5%[25.6 µM]	0.2%[3.08 µM]	0.7%	nt	nt	nt
CCOC(=O)C1CCN(S(=O)(=O)c2cccc3nonc23)CC1	i	1.8%	-20.4%	-11.1%	-0.7%	0.2%	i	i	i
